Out of some 16,000 compounds screened, about 5,700 (36%) were called active. Not shown: some 24% with an inconclusive outcome. The call rests on the fitted dose curve; in most records, active means well fitted curve in the direction sought with a large enough effect; inconclusive means small, poorly fitted or top-dose-only effect, or effect the other way; inactive means no such curve, though single readings can be large or run the other way. The list shows a part of the results. A structure can be active in one record and inactive in another.
What follows are compounds tested against Cytochrome P450 1A2 (Homo sapiens) (UniProt P05177) (assay: Cytochrome panel assay with activity outcomes). Settings: recombinant CYP, pro-luciferin dealkylation, luminescence, p450-cyp1a2; series mostly up to 57.1 µM; activity, negative = inhibition: at the top concentration.
Sequence of Cytochrome P450 1A2 (Homo sapiens) (P05177 whole entry, looked up): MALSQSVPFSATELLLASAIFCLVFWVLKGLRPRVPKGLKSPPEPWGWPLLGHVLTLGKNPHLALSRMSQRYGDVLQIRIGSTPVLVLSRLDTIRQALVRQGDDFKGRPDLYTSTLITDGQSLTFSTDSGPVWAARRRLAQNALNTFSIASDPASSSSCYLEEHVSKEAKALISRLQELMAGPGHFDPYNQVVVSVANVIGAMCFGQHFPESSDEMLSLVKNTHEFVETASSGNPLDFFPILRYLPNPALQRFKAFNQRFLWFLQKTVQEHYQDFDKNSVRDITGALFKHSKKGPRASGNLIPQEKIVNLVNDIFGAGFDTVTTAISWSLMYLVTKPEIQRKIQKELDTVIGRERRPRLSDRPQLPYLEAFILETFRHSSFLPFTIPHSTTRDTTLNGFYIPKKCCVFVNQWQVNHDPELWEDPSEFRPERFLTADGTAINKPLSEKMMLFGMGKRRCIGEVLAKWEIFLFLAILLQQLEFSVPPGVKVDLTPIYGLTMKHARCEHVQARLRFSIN
With `O=C1CN=C(Nc2ccccc2)N1Cc1cccs1` the AC50 was 12.6 µM (active).
With `CN(C)C[C@H]1CCC[C@@H](CN(C)C)C1=O` the activity, negative = inhibition was -12.2% [at 11.4 µM] (inactive).
For `CCCn1c(N)c(C(=O)CSc2nc(C)cs2)c(=O)n(C)c1=O`, the AC50 was 15.8 µM (active).
With `Cn1c(=O)c2c(-c3cccc(F)c3)c3c(nc2n(C)c1=O)-c1ccccc1C3O` (stereo unspecified) the “activity, negative = inhibition” value was -14.7% (inactive).
For `Cc1ccc(NC(=O)C2CCN(S(C)(=O)=O)CC2)cc1`, the “activity, negative = inhibition” value was 14.6% (inactive).
`Cc1sc(=NC(=O)c2ccco2)n(C)c1-c1ccc(F)cc1` was tested, and the AC50 was 8.91 µM (active).
For `CCOC(=O)c1ccc(NC(=O)CC2NCCNC2=O)cc1` (stereo unspecified), the “activity, negative = inhibition” value was 11.1% (inactive).
`Cn1c(=O)c(-c2ccc(F)cc2)nc2cnc(N3CCOCC3)nc21` was tested, and the AC50 was 2.51 µM (active).
In the case of `Cn1c(CCNC(=O)c2ccccc2Cl)n[nH]c1=S`, the “activity, negative = inhibition” value is reported as -6.55% (inactive).
For `CN(Cc1ccco1)c1ncncc1-c1cccc(NS(C)(=O)=O)c1`, the AC50 was 15.8 µM (active).
`Cc1ccc2nc(-c3ccc(NC(=O)Cc4cccs4)cc3)[nH]c2c1` was tested, and the AC50 was 0.631 µM (active).
With `O=C1c2ccccc2C(=O)N1Cc1cc(-c2ccccc2Cl)no1` the AC50 was 0.794 µM (active).
With `CCOC(=O)CCN1C(=O)[C@H]2[C@H]3[C@H](O)[C@H](O)C/C(=N/OC[C@@H](O)COCc4ccco4)[C@@H]3CC[C@@H]2C1=O` the activity, negative = inhibition was -1.07% [at 11.4 µM] (inactive).
For `CCc1ccc(/C=C\C(=O)N2CCc3ccccc3C2)cc1`, the AC50 was 14.1 µM (active).
With `COc1ccc(C(=O)N2CCC3(CCN(C)CC3)CC2)cc1` the “activity, negative = inhibition” value was -19.3% (inactive).
With `O=C1c2ccccc2NC(c2ccc(Cl)cc2Cl)N1O` (stereo unspecified) the AC50 was 6.31 µM (active).
For `COCC(=O)N1CCC2(CCCN(Cc3ccccc3)C2)CC1`, the “activity, negative = inhibition” value was -11.7% (inactive).
For `COc1ccc(/C=N/OCc2nc3c4c(ncn3n2)Oc2ccc3ccccc3c2C4c2ccccc2)cc1` (stereo unspecified), the “activity, negative = inhibition” value was -15% (inactive).
`COC(=O)c1ccc(NC(=O)N2CCC(O)(c3cccnc3)CC2)cc1` was tested, and the “activity, negative = inhibition” value was -13.5% (inactive).
For `Cn1c(=O)n(C)c2cc(S(=O)(=O)O)ccc21`, the “activity, negative = inhibition” value was 8.35% (inactive).
`S=c1nc[nH]c2c1ncn2Cc1ccco1` was tested, and the activity, negative = inhibition was -16.3% [at 11.4 µM] (inactive).
In the case of `COc1ccc(-c2nc3cnc(N(C)C)nc3n(Cc3cccs3)c2=O)cc1`, the AC50 is reported as 1.58 µM (active).
For `C[C@H](N)C(=O)O`, the “activity, negative = inhibition” value was -18.8% (inactive).
With `CCOC(=O)CC1C(=O)NCCN1S(=O)(=O)c1ccc(Cl)c(Cl)c1` (stereo unspecified) the “activity, negative = inhibition” value was -0.861% (inactive).
In the case of `CCN1C(=O)[C@H]2[C@@H]3[C@H](O)C=CC(=O)[C@H]3CC[C@H]2C1=O`, the “activity, negative = inhibition” value is reported as -16.7% [at 11.4 µM] (inactive).
For `COc1cccc(-c2nccc(NCc3cnc(C)cn3)n2)c1`, the AC50 was 0.501 µM (active).
With `Cc1cc(=O)oc(C)c1C(=O)N1CCCCC1` the “activity, negative = inhibition” value was 2.37% (inactive).
With `COc1cccc(NC(=S)NN2CCN(C)CC2)c1` the “activity, negative = inhibition” value was -5.77% (inactive).
For `N#C/C(=N\O)c1nc(-c2ccccc2)cs1`, the AC50 was 6.31 µM (active).
For `COc1cc(/C=N\Nc2nc3ccccc3[nH]2)cc(OC)c1OC`, the AC50 was 10 µM (active).
With `CCCC1(C(=O)OC)C=C2C(=C(C)C(=O)C2C)CN1` (stereo unspecified) the “activity, negative = inhibition” value was -20.6% (inactive).
In the case of `CN1CCCC1CCNC1C2CC3CC(C2)CC1C3` (stereo unspecified), the “activity, negative = inhibition” value is reported as -4.97% (inactive).
`COCCNc1nc(-c2ccc(N(C)C)cc2)nc2ccccc12` was tested, and the AC50 was 0.631 µM (active).
For `N#Cc1cccc(-c2ccc3ncnc(NCc4ccccc4)c3c2)c1`, the AC50 was 0.1 µM (active).
With `C/C(CCC(=O)OC[C@@H]1O[C@H](C#Cc2ccccc2)C=C[C@@H]1Oc1ccc(C)cc1)=N/O[C@@H](C)CN1CCCCc2nc(C)c(C)cc21` the activity, negative = inhibition was -3.03% [at 11.4 µM] (inactive).
For `CCNC(=O)c1c(NC(C)=O)sc2c1CCCC2`, the AC50 was 1.26 µM (active).
In the case of `O=C(Nc1ccnc(-c2cccnc2)n1)c1ccccc1Cl`, the AC50 is reported as 0.398 µM (active).
With `C[C@@]1(C(NC(=O)c2ccccc2)c2ccc(-c3ccccc3)cc2)C[C@H]1C1CCCCC1` (stereo partly specified) the “activity, negative = inhibition” value was 7.91% (inactive).
With `O=C(NC12CC3CC(CC(C3)C1)C2)C12CC3CC(C1)CC(n1cnc(Cl)n1)(C3)C2` the “activity, negative = inhibition” value was -11.9% (inactive).
`COc1cccc(-c2cc(NCc3cccs3)ncn2)c1` was tested, and the AC50 was 1.26 µM (active).
For `O=C(O)CCC(=O)c1ccc2ccc3cccc4ccc1c2c34`, the AC50 was 1.26 µM (active).
With `Cn1c(=O)c(-c2ccc(Cl)cc2)nc2cnc(N3CCOCC3)nc21` the AC50 was 2.51 µM (active).
With `C[C@@](N)(Cc1ccc(O)cc1)C(=O)O` the AC50 was “inactive”.
With `O=C1NC(c2ccccc2)=NC1(NS(=O)(=O)c1ccccc1)C(F)(F)F` (stereo unspecified) the “activity, negative = inhibition” value was -28% (inactive).
For `CCN1CCN(c2cc(=O)n(-c3cc(Cl)ccc3C)c(=O)[nH]2)CC1`, the “activity, negative = inhibition” value was -10.1% (inactive).
`C[C@@H]1O[C@H]2C3=C(C(=O)[C@H]4O[C@@H]4[C@H]3O)[C@@H]1[C@@H]1[C@@H](C)OC=C3[C@H](O)[C@H]4O[C@@H]4/C(=N\OCc4ccccc4)[C@]312` was tested, and the “activity, negative = inhibition” value was -0.558% [at 11.4 µM] (inactive).
With `COc1ccc(C(=O)N2CCC3(CC2)CN(C(=O)Nc2cccc(C#N)c2)C3)cc1` the “activity, negative = inhibition” value was -4.75% (inactive).
`Cc1ccc(S(=O)(=O)N[C@H](C(=O)Oc2ccc3c(C(F)(F)F)cc(=O)oc3c2)c2ccccc2)cc1` was tested, and the AC50 was 1.78 µM (active).
For `COc1ccc(CNc2ccnc(-c3c(C)noc3C)n2)c(OC)c1`, the AC50 was 1.26 µM (active).
For `Clc1ccccc1CNCC1CCC(CNCc2ccccc2Cl)CC1` (stereo unspecified), the “activity, negative = inhibition” value was -6.82% (inactive).
With `Cc1c(NC(=O)NC(C)N2C(=O)C3C4C=CC(C4)C3C2=O)c(=O)n(-c2ccccc2)n1C` (stereo unspecified) the “activity, negative = inhibition” value was -7.99% (inactive).
With `COc1ccc(-n2ccnc2SCC(=O)Nc2ccc(OC)cc2OC)cc1` the AC50 was 6.31 µM (active).
With `Cc1ccc(NC(=O)CCC(=O)NNC(=O)c2ccco2)cc1C` the “activity, negative = inhibition” value was -17.2% (inactive).
For `Cc1ccc(OCC(=O)NNC(=O)C2CCN(c3ncccn3)CC2)cc1`, the “activity, negative = inhibition” value was 8.55% (inactive).
With `CN1CCN(c2ccncc2S(=O)(=O)N2CCN(C)CC2)CC1` the activity, negative = inhibition was -7.43% [at 2.29 µM] (inactive).
With `Nc1nc(-c2cccs2)cs1` the AC50 was 7.08 µM (active) and the activity, negative = inhibition was -30.1% [at 2.29 µM] (inactive).
With `CCN(CC(=O)O)CC(=O)O` the activity, negative = inhibition was -5.21% [at 11.4 µM] (inactive).
For `CCOc1ccc(CC(C(N)=O)C(N)=O)cc1CN(C)C`, the “activity, negative = inhibition” value was -1.76% (inactive).
With `O=c1cnc2cnc(Nc3ccccc3)nc2n1CCc1ccccc1` the AC50 was 3.16 µM (active).
`Cc1cc(NC(=O)C2C3C(=O)N(Cc4ccc(Cl)cc4)C(C(=O)NC(C)(C)C)C34C=CC2(C)O4)no1` (stereo unspecified) was tested, and the “activity, negative = inhibition” value was 2.8% (inactive).
In the case of `COc1ccc(CNc2ncncc2-c2ccccc2CN(C)C)c(OC)c1`, the AC50 is reported as 15.8 µM (active).
`C[C@@]12CCC(=O)C=C1CC[C@H]1[C@@H]2[C@@H](O)C[C@]2(C)[C@@H]1CC[C@@]2(O)C(=O)COC(=O)C1CCCC1` was tested, and the activity, negative = inhibition was -13.3% [at 11.4 µM] (inactive).
For `CC(C)Cn1cnc2c(Sc3c([N+](=O)[O-])ncn3C)nc(N)nc21`, the activity, negative = inhibition was 8.13% [at 2.29 µM] (inactive).
In the case of `N#Cc1c(-n2ccnc2)cccc1-n1ccnc1`, the AC50 is reported as 2.51 µM (active).
With `C/C(=N\NC(=O)CC1N=C(Cc2ccccc2)NNC1=O)c1ccc(Cl)cc1Cl` (stereo unspecified) the “activity, negative = inhibition” value was -6.27% (inactive).
With `COc1cc(N)c(Cl)cc1C(=O)OCCCN1CCCCC1` the “activity, negative = inhibition” value was -35.8% (inactive).
For `CCC(C)n1nnc2c(=O)oc3ccccc3c21` (stereo unspecified), the AC50 was 0.708 µM (active).
For `CC(C)NC(=O)N1CCCC2(CCN(C(=O)c3cc(C(F)(F)F)cc(C(F)(F)F)c3)CC2)C1`, the “activity, negative = inhibition” value was -10.6% (inactive).
With `CC(C)C(=O)Nc1ccc(NC(=O)c2cccnc2)cn1` the “activity, negative = inhibition” value was -6.09% (inactive).
In the case of `O=c1c(-c2cccc(F)c2)nc2cncnc2n1-c1ccccc1`, the AC50 is reported as 10 µM (active).
For `O=C(Nc1ccc(Cl)c(Cl)c1)N1CCC(N2CCCCC2)CC1`, the “activity, negative = inhibition” value was -19.8% (inactive).
With `Cc1ccc(C(=O)NCCNc2ccc(Cl)cc2[N+](=O)[O-])o1` the AC50 was 2 µM (active).
In the case of `COc1cccc(C2=NOC(C(=O)Nc3ccc(OC)c(OC)c3)C2)c1` (stereo unspecified), the AC50 is reported as 10 µM (active).
`O=c1c2c(nc3c(-c4ccccc4)c[nH]n13)CCC2` was tested, and the AC50 was 5.62 µM (active).
With `Cc1cccc(C)c1NC(=O)COc1cccc(/C=N/NC(=O)C(=O)NCc2ccccc2)c1` the “activity, negative = inhibition” value was -14.1% (inactive).
`Cc1c(Cl)c(S(N)(=O)=O)cc(S(N)(=O)=O)c1NC(=O)c1ccc(Cl)cc1` was tested, and the activity, negative = inhibition was -2.26% [at 11.4 µM] (inactive).
In the case of `COc1cccc(Nc2ncc3nc(C)c(=O)n(CCc4ccccc4)c3n2)c1`, the AC50 is reported as 5.01 µM (active).
In the case of `COc1ccc(-n2c(=O)c(CCc3ccccc3)nc3cnc(OC)nc32)cc1`, the AC50 is reported as 15.8 µM (active).
With `CC(C)C(=O)N[C@@H]1CCCN1C(=O)/C=C\c1ccccc1` the activity, negative = inhibition was 0.0238% [at 11.4 µM] (inactive).
`O=C(Cn1nnc2ccccc21)N1CCCCC1` was tested, and the AC50 was “inactive”.
With `Clc1ccccc1-c1nc(Nc2ccncc2)c2ccccc2n1` the AC50 was 0.501 µM (active).
`O=C(NCC1CCCO1)c1cc(-c2ccc(Cl)cc2Cl)on1` (stereo unspecified) was tested, and the AC50 was 2.51 µM (active).
`CCOC(=O)N/N=C\c1ccc([N+](=O)[O-])o1` was tested, and the AC50 was 12.6 µM (active).
`CC(C)=CC(=O)Nc1nnc(C(C)C)s1` was tested, and the AC50 was 15.8 µM (active).
`Cc1cnc2cc(Cl)ccc2c1SCC(=O)O` was tested, and the activity, negative = inhibition was -2.26% [at 2.29 µM] (inactive).
In the case of `COCCn1c(=O)c(-c2cccc(F)c2)nc2cncnc21`, the AC50 is reported as 2 µM (active).
For `O=c1onc2cnc3ccccc3n12`, the AC50 was 2.51 µM (active).
In the case of `Cc1ccc(C)c(NC(=O)Cn2nnc(C(=O)Nc3c(C)cccc3C)c2N)c1`, the “activity, negative = inhibition” value is reported as -4.32% (inactive).
With `O=C(c1cnc(N2CCN(c3ncccn3)CC2)c2ccccc12)N1CCN(c2ncccn2)CC1` the “activity, negative = inhibition” value was -27.3% (inactive).
In the case of `Cc1ccc(C)n1NC(=O)c1ccccc1`, the “activity, negative = inhibition” value is reported as -14.9% (inactive).
With `CCCN1CCC(=NNC(=O)c2ccc(Br)o2)CC1` the AC50 was 8.91 µM (active).
With `Cc1nn(-c2nc3ccccc3[nH]2)c(N)c1-c1ccc(Cl)cc1` the AC50 was 5.62 µM (active).
For `COCCn1c(=O)c(C)nc2cnc(Oc3cccc(Cl)c3)nc21`, the AC50 was 12.6 µM (active).
In the case of `Cc1ccc(NC2=NC(c3ccccc3)n3c(nc(C)cc3=O)N2)c(C)c1` (stereo unspecified), the “activity, negative = inhibition” value is reported as -4.75% (inactive).
With `CCN(CC)CCn1c(=S)[nH]c2cc3c(cc2c1=O)OCO3` the AC50 was 15.8 µM (active).

From PubChem BioAssay AID1851 (National Center for Advancing Translational Sciences (NCATS), 2009)
On the % scale 0 is the no-effect control and ±100 the full control effect.
